Source: PubChem (several laboratories)
TLR9-MyD88 inh: inhibitors of human TLR9-MyD88 binding; Q9NR96+Q99836; inhibition, % at 4.98 µM; hit rate 0.21% among 340,000; CHO BLA complementation TLR9-MyD88, CCF4 FRET ratio;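 active = inhibition above the mean over all tested compounds plus 3 SD, cut at about 21% in these data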
ABHD5-PLIN5 inh: blocks binding of human ABHD5 to perilipin-5 | Q00G26+Q8WTS1 | Split G. princeps luciferase complementation, luminescence, 4 h | inhibition, % at 4 µM | hit rate 0.78% among 360,000;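 active = inhibition above the mean inhibition across every tested compound plus 3 SD, cut at about 22% in these data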
B2AR ag: agonists of human beta-2 adrenergic receptor inducing internalization | P07550 | Am2.2-beta2AR cells, FAP receptor internalization, flow cytometry | response, % (concentration not given with the values) | hit rate 0.43% among 340,000 | AID 504454;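 active = response above a set limit, near 3 SD of response in nonfluorescent compounds, cut at about 42% in these data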
Granule exo inh: blocks lytic granule exocytosis | TALL-104 LAMP-1 surface exposure, flow cytometry; cells stimulated with thapsigargin and PMA | inhibition, % at 10 µM | hit rate 0.66% among 360,000;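 active = inhibition above about 55%, limit read from the data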
NOD2-RIPK2 inh: inhibitors of human NOD2-RIPK2 interaction. CHO BLA complementation NOD2-RIPK2, CCF4 ratio. hit rate 0.38% among 360,000. O43353. inhibition, % at 4.98 µM; in the data active = inhibition above about 21%
TLR4 MyD88 comp: blocks binding of human TLR4 to MyD88; O00206+Q99836; HeLa CL3-4 TLR4/MyD88 BLA complementation, FRET ratio; inhibition, % at 8.4 µM; hit rate 0.18% among 200,000; AID 861; in the data active = inhibition above about 25%
ABHD5 PLIN5 conf: ABHD5-PLIN5 interaction inhibition, confirmed; biochemical ABHD5-PLIN5 interaction, luminescence; hit rate 67% among 2,200; AID 651612; inhibition, % at 4 µM; shares compounds with ABHD5-PLIN5 inh; in the data active = inhibition above about 23%
HNF4 split-luc: counter-screen for ABHD5-PLIN5 inhibitors: HNF4 split-luciferase | shares compounds with ABHD5-PLIN5 inh | HNF4 dimerization, luminescence, biochemical | inhibition, % at 4 µM | hit rate 77% among 2,200 | AID 651674;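 active = mean inhibition across replicate wells exceeding the computed hit threshold, cut at about 13% in these data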;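 note: light from luciferase halves that rejoin when HNF4 fusion proteins dimerize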
Target sequence (P41235 whole entry, looked up, the tested form may be a part): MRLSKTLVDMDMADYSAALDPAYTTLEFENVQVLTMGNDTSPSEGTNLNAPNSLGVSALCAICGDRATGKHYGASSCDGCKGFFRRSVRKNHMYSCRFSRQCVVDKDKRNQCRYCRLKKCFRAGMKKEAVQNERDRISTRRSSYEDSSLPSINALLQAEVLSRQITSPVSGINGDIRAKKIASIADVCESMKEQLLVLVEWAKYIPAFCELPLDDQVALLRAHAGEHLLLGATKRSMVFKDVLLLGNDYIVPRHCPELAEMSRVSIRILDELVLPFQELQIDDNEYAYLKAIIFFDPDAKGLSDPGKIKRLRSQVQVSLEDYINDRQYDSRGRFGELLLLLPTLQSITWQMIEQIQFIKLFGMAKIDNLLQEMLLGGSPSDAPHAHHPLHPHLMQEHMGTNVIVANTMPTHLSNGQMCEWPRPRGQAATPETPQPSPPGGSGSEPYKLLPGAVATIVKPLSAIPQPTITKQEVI
NOD2-RIPK2 conf: confirmation of human NOD2-RIPK2 interaction inhibitors | hit rate 70% among 1,200 | shares compounds with NOD2-RIPK2 inh | inhibition, % at 4.98 µM | CHO cells, NOD2-RIPK2 BLA complementation, CCF4 FRET;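 active = mean inhibition across replicates above a set limit taken from the earlier primary screen, cut at about 21% in these data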
NOD2 BLA counter: NOD2-RIPK2 counterscreen BLA reporter activity; shares compounds with NOD2-RIPK2 inh; CHO BLA reporter, CCF4 FRET ratio; inhibition, % at 4.98 µM; hit rate 57% among 1,200;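 active = mean inhibition above the low-control mean inhibition plus three low-control SD, cut at about 11% in these data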
Of the large screens only hits and unclear results are named; the others gave an inactive call (follow-up assays come after a bar, where shown). Only some compounds are listed: those with a hit (about 2% of all), similar ones and a draw of the others.

CC(C)(C=O)C1=CC(=O)c2ccccc2C1=O	ABHD5-PLIN5 inh 33.6, B2AR ag 65.7, Granule exo inh 90.6, NOD2-RIPK2 inh 22.5 | ABHD5 PLIN5 conf 80.6 | HNF4 split-luc 103.1 | NOD2-RIPK2 conf 85.9 | NOD2 BLA counter inactive
C[C@H](CO)N1C[C@H](C)[C@@H](CN(C)C(=O)Nc2ccc(C(F)(F)F)cc2)Oc2c(NC(=O)CCC(F)(F)F)cccc2C1=O	none (no result: TLR4 MyD88 comp)
C(=C\c1ccco1)/C1=NN(c2ccccc2)C(c2ccco2)C1 (configuration not stated)	ABHD5-PLIN5 inh 33.6, NOD2-RIPK2 inh 21.8 | ABHD5 PLIN5 conf 26.6 | HNF4 split-luc 17.5 | NOD2-RIPK2 conf 31.6 | NOD2 BLA counter 60.1
COc1ccccc1Cc1c(-c2ccco2)nc2c(C)cc(Br)cn12	ABHD5-PLIN5 inh 57.9, NOD2-RIPK2 inh 24.6 (no result: TLR9-MyD88 inh, B2AR ag, TLR4 MyD88 comp) | ABHD5 PLIN5 conf 35.8 | HNF4 split-luc 40.4 | NOD2-RIPK2 conf inactive | NOD2 BLA counter inactive
CCC(=O)OCOc1ccc(/C=C2/CCC(CN(C)C)C2=O)cc1 (configuration not stated)	ABHD5-PLIN5 inh 50.9, NOD2-RIPK2 inh 32.7 (no result: TLR4 MyD88 comp) | ABHD5 PLIN5 conf 95.4 | HNF4 split-luc 108.8 | NOD2-RIPK2 conf 34.6 | NOD2 BLA counter inactive
CC(C)N1CCC2(CC1)N=C(c1ccc3c(c1)OCO3)CC(c1cc(Cl)ccc1O)N2 (configuration not stated)	ABHD5-PLIN5 inh 75.3, NOD2-RIPK2 inh 20.9 | ABHD5 PLIN5 conf 31.4 | HNF4 split-luc 62.0 | NOD2-RIPK2 conf inactive | NOD2 BLA counter inactive
CCn1c(SC(C)C(=O)Nc2ccc3c(c2)OCCO3)nnc1C1CC1 (configuration not stated)	none (no result: TLR4 MyD88 comp)
CN(C)c1ccc(/C=C2\SC(=O)N(CC(O)Cn3c4ccccc4c4ccccc43)C2=O)cc1 (configuration not stated)	none
Cc1ccc(-c2csc3nc(C)n(-n4c(C)ccc4C)c(=O)c23)o1	ABHD5-PLIN5 inh 51.7, NOD2-RIPK2 inh 49.3 | ABHD5 PLIN5 conf 25.0 | HNF4 split-luc 53.8 | NOD2-RIPK2 conf inactive | NOD2 BLA counter inactive
CCOc1ccc2nc(N(CCN(C)C)C(=O)c3ccc4c(c3)CCCC4)sc2c1	none (no result: TLR4 MyD88 comp)
CC(C)[C@@H]1Cc2[nH]c(=S)[nH]c(=O)c2[C@H](CCc2ccccc2)O1	none (no result: TLR9-MyD88 inh, B2AR ag, TLR4 MyD88 comp)
O=C(Cn1sc2ccccc2c1=O)Nc1ccc(Cl)cc1	ABHD5-PLIN5 inh 62.2, NOD2-RIPK2 inh 21.3 (no result: B2AR ag, TLR4 MyD88 comp) | ABHD5 PLIN5 conf 83.1 | HNF4 split-luc 118.2 | NOD2-RIPK2 conf 42.3 | NOD2 BLA counter inactive
CCCS(=O)(=O)NC(=O)C1(C)CCCN(C(=O)CSc2ccccc2)C1 (configuration not stated)	none (no result: TLR9-MyD88 inh, B2AR ag, TLR4 MyD88 comp)
Cc1ccc(-c2noc(CCC(=O)NCCCN3CCN(c4ccc(F)cc4)CC3)n2)cc1	none
C#Cc1ccc([C@@H]2C=C(C(=O)OCC=C)O[C@H](OCC)[C@H]2CCCO)cc1	none
CC1(C(=O)NS(=O)(=O)c2cccc(Cl)c2)CCN1C(=O)C/C=C/c1ccccc1 (configuration not stated)	none (no result: TLR9-MyD88 inh, B2AR ag, TLR4 MyD88 comp)
COc1ccc(S(=O)(=O)Cc2ccc(C(=O)NCc3ccccc3)o2)cc1	none (no result: TLR4 MyD88 comp)
O=C(NCc1ccccc1)c1nc(S(=O)(=O)Cc2ccccc2)ncc1Cl	ABHD5-PLIN5 inh 51.1, NOD2-RIPK2 inh 52.6 (no result: TLR4 MyD88 comp) | ABHD5 PLIN5 conf 88.6 | HNF4 split-luc 105.5 | NOD2-RIPK2 conf 53.8 | NOD2 BLA counter 13.9
CN(C)CCCN(C(=O)CCOc1ccccc1)c1nc2ccc(F)cc2s1	ABHD5-PLIN5 inh 31.6, NOD2-RIPK2 inh 47.1 | ABHD5 PLIN5 conf inactive | HNF4 split-luc 100.5 | NOD2-RIPK2 conf inactive | NOD2 BLA counter inactive
COc1ccc(CNC(=O)c2nc(S(=O)(=O)Cc3ccccc3)ncc2Cl)cc1	ABHD5-PLIN5 inh 41.0, NOD2-RIPK2 inh 61.7 (no result: TLR4 MyD88 comp) | ABHD5 PLIN5 conf 89.1 | HNF4 split-luc 103.0 | NOD2-RIPK2 conf 62.7 | NOD2 BLA counter 15.4
CC(C)(C)NC(=O)C(c1cccc2ccccc12)n1c(=O)c(-c2ccccc2)nc2ccccc21 (configuration not stated)	none (no result: TLR9-MyD88 inh, B2AR ag, TLR4 MyD88 comp)
CCOc1ccccc1CNC(=O)Cn1ccc2cc(S(=O)(=O)N3CCCCCC3)ccc21	none (no result: TLR4 MyD88 comp)
O=C(NCc1cccnc1)/C(=C\c1ccc(-c2ccc(Cl)c(Cl)c2)o1)S(=O)(=O)c1ccccc1	ABHD5-PLIN5 inh 76.6, B2AR ag 95.2, Granule exo inh 100.7, NOD2-RIPK2 inh 40.7 | ABHD5 PLIN5 conf 100.8 | HNF4 split-luc 96.6 | NOD2-RIPK2 conf 41.8 | NOD2 BLA counter inactive
O=C(O)c1ccccc1NC(=O)C1CCN(S(=O)(=O)c2ccc3c(c2)OCCO3)CC1	none (no result: B2AR ag, TLR4 MyD88 comp)
CCCCn1nnc(NC(=O)c2sc3cc(Cl)ccc3c2Cl)n1	none
Cc1[nH]nc(C(F)(F)F)c1N=NN1CCOCC1	ABHD5-PLIN5 inh 49.6, NOD2-RIPK2 inh 44.3 (no result: TLR4 MyD88 comp) | ABHD5 PLIN5 conf 41.0 | HNF4 split-luc 75.5 | NOD2-RIPK2 conf inactive | NOD2 BLA counter inactive
N#CC1=C(S)N=C(N)C(c2nc(-c3ccccc3)cs2)C12CCCCC2 (configuration not stated)	none
CC(=O)OCCNc1cc(N2CCN(C)CC2)c2noc3c2c1C(=O)c1ccccc1-3	none
Cc1ccc(NC(=O)Cn2sc3nc(C)cc(C)c3c2=O)c(Cl)c1	ABHD5-PLIN5 inh 65.2, Granule exo inh 81.0, NOD2-RIPK2 inh 21.0 (no result: TLR4 MyD88 comp) | ABHD5 PLIN5 conf inactive | HNF4 split-luc 97.9 | NOD2-RIPK2 conf inactive | NOD2 BLA counter inactive
Cc1cc(C)c2c(=O)n(CC(=O)Nc3ccc(Cl)cc3)sc2n1	ABHD5-PLIN5 inh 76.4, NOD2-RIPK2 inh 30.9 (no result: TLR4 MyD88 comp) | ABHD5 PLIN5 conf 40.8 | HNF4 split-luc 107.8 | NOD2-RIPK2 conf 35.6 | NOD2 BLA counter inactive
O=C(CN1C(=O)CNC1=O)Nc1ccc(Cl)cc1	none (no result: TLR4 MyD88 comp)
O=C1C=CC(=O)N1c1cccc(-c2ccccc2)c1	ABHD5-PLIN5 inh 28.4, B2AR ag 96.8, NOD2-RIPK2 inh 36.1 (no result: TLR4 MyD88 comp) | ABHD5 PLIN5 conf 51.2 | HNF4 split-luc 94.4 | NOD2-RIPK2 conf 89.6 | NOD2 BLA counter 29.3
Cc1cccc(C)c1-n1nnnc1-c1nc2cc3ccccc3cc2[nH]c1=O	none (no result: TLR9-MyD88 inh, B2AR ag, TLR4 MyD88 comp)
COc1ccc(/C=C/C(=O)c2cc(F)ccc2OC(=O)c2ccccc2OC)cc1OC	ABHD5-PLIN5 inh 62.7, NOD2-RIPK2 inh 22.0 | ABHD5 PLIN5 conf 77.6 | HNF4 split-luc 59.9 | NOD2-RIPK2 conf 22.4 | NOD2 BLA counter inactive
OC(c1ccc2ccccc2c1)c1ncc(-c2cccc3ccccc23)[nH]1 (configuration not stated)	none (no result: TLR9-MyD88 inh, B2AR ag, TLR4 MyD88 comp)
